Data reported in PubChem BioAssay AID2252 (Southern Research Specialized Biocontainment Screening …, 2010).
The campaign covered roughly 2,300 compounds. About 1,500 (65%) were called active. No rule for the calls is given here. So high a share suggests a set chosen from earlier hits. A selection follows.

Test: PubChem AID 2252;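 also: 100% = mean of untreated cell control wells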
Details: THP-1 viability, CellTiter-Glo luminescence, 72 h; min viability: minimum viability across concentrations, hits give low values, concentration not given here; series mostly up to 50 µM; viability: at the top concentration

Row | Structure (SMILES) | viability
1 | CCOC(=O)c1ccc(NC(=O)c2cc3c(s2)CCC3)cc1 | 89% (inactive)
2 | CCC1(CC)C(=O)NC(=O)NC1=Nc1cccc(OC)c1 | 105% (inactive)
3 | CCOc1ccc2nnnn2n1 | 96.2% (inactive)
4 | CCCCC(=O)Nc1ccc(F)c(Cl)c1 | 90.9% (inactive)
5 | Clc1ccc(Cn2cc(Br)cn2)cc1Cl | 85.3% (inactive)
6 | CCOC(=O)CSc1nc(-c2ccccc2)nc2ccccc12 | 103% (inactive)
7 | COc1ccccc1NC(=O)Cn1c(=O)n(CCc2c[nH]c3ccccc23)c(=O)c2cccnc21 | 92% (inactive)
8 | c1ccc(N2CCN(c3nc4ccccc4[nH]3)CC2)nc1 | 88.5% (inactive)
9 | C=CCOc1ccc(-c2n[nH]c(=S)o2)cc1 | 99.7% (inactive)
10 | C=CC1=C(C(=O)O)N2C(=O)[C@@H](NC(=O)/C(=N\O)c3csc(N)n3)[C@H]2SC1 (stereo in doubt) | 92.6% (inactive)
11 | COc1ccc(/C=N/NC(=O)c2cccnc2)cc1 | 91.8% (inactive)
12 | Cc1ccc2cc(-c3noc(C4CCCO4)n3)c(=O)[nH]c2c1 (stereo unspecified) | 93.5% (inactive)
13 | CCOc1ccc(NC(N)=O)cc1 | 103% (inactive)
14 | Clc1ccc(OCc2nn3c(C4CCCCC4)nnc3s2)c(Cl)c1 | 86.5% [at 25 µM] (inactive)
15 | COc1ccccc1CNC(=O)COC(=O)CCC(=O)c1cccs1 | 102% (inactive)
16 | O=c1c2ccccc2ncn1Cc1ccc(Cl)cc1 | 81.6% (inactive)

Row | Structure (SMILES) | viability
17 | COc1nc(N(C#N)CC(N)=O)nc(N2CCCC2)n1 | 89.8% (inactive)
18 | Cc1ccc(-c2c(C)n([O-])c3c([n+]2=O)CCCC3)o1 | 116% (inactive)
19 | O=S(=O)(c1ccccc1)c1nc(-c2cccs2)oc1NCC1CCCO1 (stereo unspecified) | 81.2% (inactive)
20 | C#CCOCCOCCOCCNc1nc(N2CCN(C(=O)C(Cc3cc4ccccc4[nH]3)n3cc(C(N)C(C)CC)nn3)CC2)nc(N2CCN(C(=O)C(Cc3cc4ccccc4[nH]3)n3cc(C(N)C(C)CC)nn3)CC2)n1 (stereo unspecified) | 92.1% (inactive)
21 | CC[C@H]1OC(=O)[C@H](C)[C@@H](O[C@H]2C[C@@](C)(OC)[C@@H](O)[C@H](C)O2)[C@H](C)[C@@H](O[C@@H]2O[C@H](C)C[C@H](N(C)C)[C@H]2O)[C@](C)(OC)C[C@@H](C)C(=O)[C@H](C)[C@@H](O)[C@]1(C)O | 90.7% [at 25 µM] (inactive)
22 | CCOC(=O)Cc1[nH]nc2c1C(c1ccoc1)C(C#N)=C(N)O2 (stereo unspecified) | 89.2% (inactive)
23 | O/N=C/c1ccc(OCc2ccccc2)c(Cl)c1 | 96.7% [at 25 µM] (inactive)
24 | C#CCOCCOCCOCCNc1nc(N2CCN(C(=O)[C@H](Cc3ccc(O)cc3)n3cc([C@@H](N)CC(C)C)nn3)CC2)nc(N2CCN(C(=O)[C@H](Cc3cc4ccccc4[nH]3)n3cc([C@@H](N)CC(C)C)nn3)CC2)n1 | 97.2% (inactive)
25 | Cc1ncc([N+](=O)[O-])n1CC(=O)NC1CCCC1 | 101% (inactive)
26 | Cc1ccc(N(C(=O)c2sc(C)nc2C)C(C(=O)NCc2ccco2)c2ccccc2)cc1 (stereo unspecified) | 82.3% (inactive)
27 | CCOC(=O)c1ccc(CNCc2ccc(Br)cc2)cc1 | 83.4% (inactive)
28 | Cc1cc(C)cc(NC(=O)C(Sc2nnc(C)c(=O)[nH]2)c2ccccc2)c1 (stereo unspecified) | 101% (inactive)
29 | Nc1ccc(S(=O)(=O)Nc2nccs2)cc1 | 92.6% (inactive)
30 | CC(C)c1cc(C(=O)Nc2ccc3c(c2)OCO3)no1 | 82.2% (inactive)
31 | CC1Cc2ccccc2N1C(=O)CN1C(=O)C(=O)N(Cc2ccccc2)C1=O (stereo unspecified) | 108% (inactive)
